# From PubChem
# Shown are actives, neighbours in structure and some others; about 13% of the full set was active somewhere.
# USP28 inh – inhibitors of human USP28 deubiquitinase | Q96RU2 | purified USP28, Ub-rhodamine cleavage fluorescence, 30 min | inhibition, % at 25 µM | 3% of 47,000 active | AID 1645857
# USP10 inh – blocks human USP10 ubiquitin-rhodamine cleavage | inhibition, % at 20 µM | Q14694 | purified USP10, Ub-rhodamine fluorescence, 60 min | 1.1% of 47,000 active
# USP30 inh – human USP30 deubiquitinase inhibition; purified USP30, Ub-rhodamine cleavage fluorescence; 5.3% of 47,000 active; Q70CQ3; inhibition, % at 25 µM
# USP8 block – inhibitors of human USP8 deubiquitinase | purified USP8, Ub-rhodamine cleavage fluorescence, 30 min | P40818 | inhibition, % at 20 µM | AID 1645853 | 4.2% of 47,000 active
# Target sequence (P40818 whole entry, looked up): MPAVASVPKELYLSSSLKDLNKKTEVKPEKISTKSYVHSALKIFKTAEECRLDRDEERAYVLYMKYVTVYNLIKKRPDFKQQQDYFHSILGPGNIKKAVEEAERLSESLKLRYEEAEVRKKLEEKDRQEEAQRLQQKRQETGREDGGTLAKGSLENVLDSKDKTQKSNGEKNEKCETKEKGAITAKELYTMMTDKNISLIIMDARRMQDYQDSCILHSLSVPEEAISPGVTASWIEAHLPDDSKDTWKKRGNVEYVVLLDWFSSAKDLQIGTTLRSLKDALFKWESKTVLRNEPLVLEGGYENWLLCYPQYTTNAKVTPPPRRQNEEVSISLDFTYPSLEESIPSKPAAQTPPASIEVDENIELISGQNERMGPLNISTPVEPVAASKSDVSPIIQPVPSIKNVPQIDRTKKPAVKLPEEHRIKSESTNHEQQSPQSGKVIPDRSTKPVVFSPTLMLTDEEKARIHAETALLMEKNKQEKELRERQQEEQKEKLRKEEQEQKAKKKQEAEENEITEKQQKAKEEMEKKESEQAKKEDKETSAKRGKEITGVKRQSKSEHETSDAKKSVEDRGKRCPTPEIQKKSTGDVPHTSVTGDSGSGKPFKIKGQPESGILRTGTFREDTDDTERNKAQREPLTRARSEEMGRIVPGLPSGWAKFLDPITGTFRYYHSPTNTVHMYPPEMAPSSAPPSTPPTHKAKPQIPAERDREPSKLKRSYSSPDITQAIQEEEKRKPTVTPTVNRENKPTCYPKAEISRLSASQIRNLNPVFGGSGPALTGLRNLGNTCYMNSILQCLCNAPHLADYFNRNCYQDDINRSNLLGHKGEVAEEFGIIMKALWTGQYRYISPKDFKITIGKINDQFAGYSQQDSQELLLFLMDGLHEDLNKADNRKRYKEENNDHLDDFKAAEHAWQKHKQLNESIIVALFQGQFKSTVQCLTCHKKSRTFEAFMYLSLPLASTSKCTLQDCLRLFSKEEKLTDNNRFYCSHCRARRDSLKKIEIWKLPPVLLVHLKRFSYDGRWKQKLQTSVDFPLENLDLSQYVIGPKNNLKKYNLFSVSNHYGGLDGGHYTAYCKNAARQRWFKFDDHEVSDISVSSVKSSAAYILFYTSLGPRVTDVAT
# USP17 inh – blocks human USP17 ubiquitin-rhodamine cleavage | A8MUK1 | purified USP17, Ub-rhodamine cleavage fluorescence, 3 h | inhibition, % at 50 µM | 6.5% of 47,000 active | AID 1645855
# Numbers without * were called inactive; i = inactive; x = not tested or not shown. No stated cut-off is given here; in the data, active means inhibition above about 30%; inactive means the rest.
SMILES,USP28 inh,USP10 inh,USP30 inh,USP8 block,USP17 inh
O=C(COc1ccc(-n2cnnn2)cc1)Nc1ccc(F)c(Cl)c1,17.5,5.4,28.0,17.3,42.1*
Cc1nc(Nc2ccc(Cl)cn2)sc1C(=O)NCc1ccccn1,13.4,2.0,17.9,50.0*,8.8
COc1ccc(-c2csc(N)n2)c2ccccc12,-11.4,-3.3,-88.9,83.1*,24.0
CC(C)(C)CC(=O)N1CCc2cc(-c3csc(NC(=O)CN4CCCC4)n3)ccc21,-19.9,-6.6,-45.1,-13.1,20.1
c1cncc(-c2nc(Nc3ccc4c(c3)OCCO4)c3ccccc3n2)c1,43.7*,-0.9,52.8*,28.3,42.0*
O=C(Nc1nc(-c2ccccc2)c2ccccc2n1)c1ccc(Cl)cc1,33.5*,11.0,28.6,0.4,-0.1
COC(=O)c1ccccc1NC(=O)CSc1nc(C)nc2c1oc1ccccc12,-6.0,1.7,8.2,3.9,45.3*
CC1CCCN(CCCNC(=O)c2ccc(N3CCc4ccccc43)s2)C1 (stereo unspecified),58.0*,-1.4,23.9,-15.6,3.4
Cc1ccc(-n2c(SCc3ccc(C#N)cc3)nnc2-c2ccccn2)cc1,17.5,2.5,38.4*,13.8,20.8
CC(=O)NS(=O)(=O)c1ccc(NC(=O)/C=C/c2cn(-c3ccccc3)nc2-c2ccccc2)cc1,24.6,62.6*,-27.6,65.4*,25.1
Cc1ccc(CS(=O)(=O)c2cn(CC(=O)NCc3ccccc3)c3ccccc23)cc1,-11.8,8.3,-66.2,6.3,-19.0
CNc1nc(C2CCCN(C(=O)c3cc(C4CC4)on3)C2)nc2c1CCN(C)C2 (stereo unspecified),-75.8,-3.1,-196.4,36.4*,-27.3
CCOC(=O)c1noc2nc(C)n(Cc3nc(-c4ccc(OC)cc4)oc3C)c(=O)c12,-1.3,-3.1,-3.1,-6.9,0.0
O=C(CCn1c(=O)c2ccccc2n(Cc2cccc(Cl)c2)c1=O)NCc1ccccc1Cl,-2.8,12.4,20.8,19.8,12.3
O=C(NC1CC1)c1ccc2c(=O)n(-c3ccc(F)cc3)cnc2c1,-20.2,-1.3,-10.5,61.7*,20.2
N#Cc1ccc(COc2ncnc3scc(-c4ccccc4)c23)cc1,35.0*,-3.8,10.5,10.4,-9.0
CC(C)c1ccc(NC(=O)COc2nncc3ccccc23)cc1,11.8,1.5,33.2*,0.5,22.0
Cc1nc2cc(N3CC(C(=O)Nc4cccc(C)c4C)CC3=O)ccc2o1 (stereo unspecified),9.7,-0.1,32.8*,29.1,17.7
Cc1ccc(CNCc2cc3c(-c4ccc(F)cc4)nn(-c4ccccc4)c3[nH]c2=O)cc1,-32.4,-5.3,-164.6,44.9*,-35.3
Cc1c(Cl)cccc1Nc1nc2c(S(=O)(=O)c3ccccc3)nnn2c2ccc(Cl)cc12,x,10.3,x,10.2,56.7*
O=C(Cc1n[nH]c(Cc2ccc(F)cc2)n1)NC1CCCCCC1,4.0,-1.7,3.3,41.7*,9.1
O=C(Cn1c(=O)c2ccccc2n(CC(=O)Nc2cccc(F)c2)c1=O)NCCc1ccccc1,19.8,30.1*,37.6*,-38.6,28.7
C[C@H](NC(=O)[C@H](Cc1ccccc1)NC(=O)[C@H](Cc1ccccc1)n1c(=O)[nH]c2ccccc2c1=O)C(=O)O,3.3,0.0,11.7,-34.4,-4.6
COc1cccc(C(=O)Nc2cccc(-c3nc4cnccc4o3)c2)c1,x,0.2,x,6.9,55.4*
CCOC(=O)C1CCN(C(=O)c2ccc(CNS(=O)(=O)c3ccc(OC)cc3)cc2)CC1,16.3,2.4,25.5,13.3,13.9
SMILES,USP28 inh,USP10 inh,USP30 inh,USP8 block,USP17 inh
C[C@H](NC(=O)c1cc2ccccc2[nH]1)C(=O)Nc1ccc2c(c1)OCCO2,9.9,-3.3,10.5,5.6,3.9
CC1CCN(c2cc(-n3cnc(C(=O)N4CCCCC4)c3)ncn2)CC1,51.0*,-0.2,-3.9,0.1,-2.7
CC(C)C(=O)N1CCC(c2nc3c(nnn3Cc3ccc(Cl)cc3Cl)c(=O)[nH]2)CC1,16.5,6.8,24.1,8.2,4.7
COc1ccc(NC(=O)C2CC(=O)Nc3cc(-c4ccccc4)nn32)cc1 (stereo unspecified),25.8,1.9,27.1,-2.3,55.9*
CCOc1ccccc1OCC(=O)N1CCc2cc(S(=O)(=O)N3CCCCC3)ccc21,-4.7,-5.0,-58.1,2.9,-28.1
COc1ccc(S(=O)(=O)c2nnn(-c3cccc(OC)c3)c2C)cc1,0.1,1.5,-12.9,4.9,-11.4
O=C(Nc1cc(F)c2nc(N3CCOCC3)ccc2c1)C1CCCC1,-16.9,-3.2,-27.6,56.6*,18.2
Cc1cc(=O)oc2cc(NC(=O)c3ccc4c(=O)n5c(nc4c3)CCCC5)ccc12,4.8,2.4,-2.8,-2.9,3.5
CCc1ccc(NC(=O)[C@H](C)NC(=O)C2CCN(C(=O)[C@H](CCSC)NC(=O)OC(C)(C)C)CC2)cc1,0.2,-2.6,10.0,10.1,1.8
COc1cccc(C2C3=C(CC(c4ccc(Cl)cc4)CC3=O)Nc3ccccc3N2C(=O)CCC(=O)O)c1 (stereo unspecified),24.9,5.9,22.5,-93.5,18.3
Cc1cc(C(=O)N2CC(C(=O)Nc3ccc(Br)cc3C)C2)no1,14.2,-1.5,-38.4,2.8,12.8
O=C1C=C2[C@@H](OC=C[C@H]2O)O1,-19.7,-10.3,-209.7,-123.7,-56.7
O=C(Nc1ncc2c(n1)-c1ccccc1CC2)C1CC1,-14.6,0.0,8.3,1.4,55.7*
O=C(c1ccccn1)N1CCCn2nc(-c3ccc(Cl)cc3)cc2C1,15.3,0.2,19.9,-6.9,3.8
O=c1c2cc([N+](=O)[O-])ccc2nc(CN2CCN(c3ncccn3)CC2)n1-c1ccccc1F,1.6,0.1,31.8*,-127.3,-6.9
O=C(NC1CCCCC1)C1CC(=O)N(c2cccc(-c3noc(-c4cccs4)n3)c2)C1 (stereo unspecified),x,-1.6,x,-4.1,38.8*
CC1CCCCN1C(=O)c1cc2c(=O)n3ccccc3nc2n1Cc1ccccc1 (stereo unspecified),-9.5,-2.1,0.6,-7.4,-7.1
O=C(c1[nH]nc2c1CCc1ccccc1-2)N1CCC(Cc2ccccc2)CC1,15.5,5.6,8.0,0.1,3.7
Cc1ccc(NC(=O)c2ccc(NS(=O)(=O)c3c(C)noc3C)cc2)c(C)c1,-0.6,0.4,2.8,5.6,2.8
CCOc1ccc(-n2c(C)c(C)c3c2ncn2nc(-c4ccccn4)nc32)cc1,5.8,-2.4,9.5,0.7,2.6
Cc1ccc(-n2ncc3c(O)c(C(=O)Nc4ccccc4F)c(=O)[nH]c32)cc1,11.2,18.4,19.2,83.3*,10.9
O=C(COC(=O)C(Cc1ccccc1)NC(=O)c1ccccc1)NCc1ccc2c(c1)OCO2 (stereo unspecified),2.1,4.8,10.1,-6.2,46.8*
CN(C)C(=O)N1CCN(S(=O)(=O)Cc2ccccc2)CC2(CC(=O)N(C)C2)C1 (stereo unspecified),-4.9,3.0,-6.2,-33.9,-8.1
